# Measured values reported in article PMC7819943, “Rice protein-binding microarrays: a tool to detect cis-acting elements near promoter regions in rice”.
# Whole data set: some 39,000 sequences, median “fluorescence intensity (a.u.)” near 4,300, cut for the highest 2% near 39,000. The full list was thinned out, with the highest values kept by preference.
# Target: T1, OsSMF1 (Oryza sativa, UniProt Q6ZLB0 1-436)
# T1 sequence: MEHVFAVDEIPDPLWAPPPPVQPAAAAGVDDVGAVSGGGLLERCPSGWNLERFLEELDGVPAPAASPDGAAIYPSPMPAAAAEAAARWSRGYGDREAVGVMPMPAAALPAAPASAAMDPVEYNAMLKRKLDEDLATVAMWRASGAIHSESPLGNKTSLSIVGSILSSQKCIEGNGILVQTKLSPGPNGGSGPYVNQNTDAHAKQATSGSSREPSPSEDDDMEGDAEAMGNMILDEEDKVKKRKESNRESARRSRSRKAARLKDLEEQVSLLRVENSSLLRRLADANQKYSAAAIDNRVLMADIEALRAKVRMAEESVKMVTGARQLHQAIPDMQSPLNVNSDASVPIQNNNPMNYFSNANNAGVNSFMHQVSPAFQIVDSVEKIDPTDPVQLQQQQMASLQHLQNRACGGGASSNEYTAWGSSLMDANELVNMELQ
# Assay: protein-binding microarray (RPBM); PBS, 2% BSA, 51.3 ng/ul salmon testes DNA, 50 uM zinc acetate, 200 nM TF, 25 C, 1 h; high values mean tight binding
# Conditions: protein: recombinant; tags: N-terminal polyhistidine and DsRed monomer fusion (pET32a); chain copies: 2; label: CyDye5-dUTP incorporated in the synthesized complementary strand; 3' TTTTT single-stranded linker to array surface; dsDNA, one strand shown
# Procedure, shortened: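 An Axon 4000B scanner gave the binding signal as per-feature fluorescence intensity in arbitrary units. This followed washing of a custom Agilent array that had been incubated for 1 h at 25 °C with 200 nM protein in PBS, 2% BSA, salmon testes DNA and 50 µM zinc acetate. The proteins were transcription factors fused at the N-terminus to polyhistidine and DsRed, expressed in E. coli BL21-CodonPlus and purified on Ni–NTA.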
row,Sequence,binding signal
1,ACTCCTCGGATAGGCGATGGCGGCCGCGGTCACCGCGCCACGGAGTCACCTAGTGCAG,3370 fluorescence intensity (a.u.)
2,CAACACCCAACCCCAATTGGTCGCGGTGGGTCGGACGGACCGGAGTCACCTAGTGCAG,34900 fluorescence intensity (a.u.)
3,GATTGGTAGTATTTAGTTGTGTATAATGTATTATTAGGTTCGGAGTCACCTAGTGCAG,3720 fluorescence intensity (a.u.)
4,CGGTTTTAGCTGACGTGGCGCCTACGTGGCAAAGTTGACCCGGAGTCACCTAGTGCAG,44700 fluorescence intensity (a.u.)
5,CATTCCCTCCTCCTCCTCCTCCTCCTCCTGAATCCCTCCTCGGAGTCACCTAGTGCAG,3380 fluorescence intensity (a.u.)
6,GGTTGAAGTTAATACGTGCCAAATCTATAACTTTATTCCGCGGAGTCACCTAGTGCAG,3300 fluorescence intensity (a.u.)
7,TCGAAAACTTTTCAGCCACGTGATGTTGGCAATCGCTGTTCGGAGTCACCTAGTGCAG,7190 fluorescence intensity (a.u.)
8,CCTCCTCAACGCCGCCACCTCATCCGTCCATACAGCGCCGCGGAGTCACCTAGTGCAG,7110 fluorescence intensity (a.u.)
9,CCGAGAGAAAGAGAGCAAGAGAGAGAGACGGGCTCAAGAGCGGAGTCACCTAGTGCAG,4560 fluorescence intensity (a.u.)
10,CCACCGGAAACAGGGAAGAAGAGGGGTCGAGAAAGGGGAGCGGAGTCACCTAGTGCAG,4020 fluorescence intensity (a.u.)
11,GCGCGCGCGGCGTTCGGGAGGAAGCGGAAGAGCGCGCCGGCGGAGTCACCTAGTGCAG,47000 fluorescence intensity (a.u.)
12,TCCCGCATGTGTTGTGTGATGTGTCTCGTCTCCGCCACCACGGAGTCACCTAGTGCAG,7960 fluorescence intensity (a.u.)
13,AGAAATTGAATTGCTTGCTACAGAGAAGCTAGAAGAGTTTCGGAGTCACCTAGTGCAG,64800 fluorescence intensity (a.u.)
14,GTTAACAGTAAGTTATTCTTTGAACTCCATATATTTGTTCCGGAGTCACCTAGTGCAG,3440 fluorescence intensity (a.u.)
15,GTTGTTGTTCTTGGATGTGAATGTGAATAATGTGATGTTTCGGAGTCACCTAGTGCAG,3350 fluorescence intensity (a.u.)
16,AAAATATATTACTACCTCCGTTTCATATTATAAGACTTTCCGGAGTCACCTAGTGCAG,65400 fluorescence intensity (a.u.)
17,TGATACGATGACGTTTGGGTGGTTGGATATATATCATGATCGGAGTCACCTAGTGCAG,5350 fluorescence intensity (a.u.)
18,GTATATATACACGTATACAAAGTTTATATATGACGTATACCGGAGTCACCTAGTGCAG,6040 fluorescence intensity (a.u.)
19,TACAAAATCATCCATCAACCGCAAAATCAGATATCGACCGCGGAGTCACCTAGTGCAG,3800 fluorescence intensity (a.u.)
20,GAGAGCTCCCTTTTCGTACCACCTCGCCGCGTCGGCTGCTCGGAGTCACCTAGTGCAG,4870 fluorescence intensity (a.u.)
21,CTCTGGCGATGTGGCGTCTGGTCAAATTCATTGTCTCTACCGGAGTCACCTAGTGCAG,47900 fluorescence intensity (a.u.)
22,AAACGGATAAGTTAGTAAGTAATTTCTTCCCTCCTAATTTCGGAGTCACCTAGTGCAG,45900 fluorescence intensity (a.u.)
23,CGCGGCACGGGGAGACGACACGTCGGATGGTTGGCAGGAGCGGAGTCACCTAGTGCAG,16400 fluorescence intensity (a.u.)

row,Sequence,binding signal
1,AGCCGCGGTCACGCACGCCACGCGTTCGATCGATCGATCACGGAGTCACCTAGTGCAG,4120 fluorescence intensity (a.u.)
2,GGAGGAGTGGTCGCCGGGGATCATCGCGCGGCGTCACCGGCGGAGTCACCTAGTGCAG,3570 fluorescence intensity (a.u.)
3,TTGGATGACACAACAACATGTAAGGTTAGAAACGATATGTCGGAGTCACCTAGTGCAG,3990 fluorescence intensity (a.u.)
4,GAGCCGAGACTGAGAGAGAGATCGGCGCCGGCTGTGAACGCGGAGTCACCTAGTGCAG,48100 fluorescence intensity (a.u.)
5,GCACAGGCTTGACACCAGTCGAGCCGAGCCGAAACCCCGTCGGAGTCACCTAGTGCAG,3270 fluorescence intensity (a.u.)
6,TCCCCAAGTCAGTCAATGCCATCACTGTCATCTGCTCTCACGGAGTCACCTAGTGCAG,3200 fluorescence intensity (a.u.)
7,GGGTGAAGCGTCGCGCGGCGCGCCGTGGCGTGGCGTGGCGCGGAGTCACCTAGTGCAG,6090 fluorescence intensity (a.u.)
8,CCGTGCTACAGCTGGCTACAAATATGTAGCCCTATGCTCTCGGAGTCACCTAGTGCAG,18300 fluorescence intensity (a.u.)
9,GCCGTTGTCCGAAGGTTCAGCATATTGCTGACATATTGCCCGGAGTCACCTAGTGCAG,4940 fluorescence intensity (a.u.)
10,GGCGGCGGGTGGAGGGACGCCCGCTGAATCCGCCACCGGTCGGAGTCACCTAGTGCAG,3170 fluorescence intensity (a.u.)
11,TATGAGTATCCTATATACATATATATACATATATATATACCGGAGTCACCTAGTGCAG,27300 fluorescence intensity (a.u.)
12,AAGTAAATGTAGATAAGGCCGTGTAATAAAGGTTGCTAGTCGGAGTCACCTAGTGCAG,56800 fluorescence intensity (a.u.)
13,CGCCGCCGGCCGCGCCGCCGCTGCCGCCGTCGCCCCGCGCCGGAGTCACCTAGTGCAG,3450 fluorescence intensity (a.u.)
14,TAATTGTGATCAAAATTGTAACAAATGCACGGTCATTAAGCGGAGTCACCTAGTGCAG,3320 fluorescence intensity (a.u.)
15,TTGGGAGGGAGAGTGGTAAAGGGTGCTGGGGCTTTGGCTGCGGAGTCACCTAGTGCAG,4250 fluorescence intensity (a.u.)
16,TAGAGCGCCACATGACATCTTAGAAGCGTTTGTAGGAGTACGGAGTCACCTAGTGCAG,30400 fluorescence intensity (a.u.)
17,TGAAATACTTACAAGTCGATCGAACAACACCTGTCATCATCGGAGTCACCTAGTGCAG,4160 fluorescence intensity (a.u.)
18,CACCACTACCACGATCAGGCCCAAGAGATGATAAAGTGGCCGGAGTCACCTAGTGCAG,46500 fluorescence intensity (a.u.)
19,GTTCAGAATGTGGTGGCGACGTAAGGTGATTTGGAAGGCGCGGAGTCACCTAGTGCAG,43500 fluorescence intensity (a.u.)
20,CGTCGGCGGCGGCGGAGGGGAGGACGACGTGGTCGACCTCCGGAGTCACCTAGTGCAG,3590 fluorescence intensity (a.u.)
21,AGTATCTCTTTCACAAAAGCCTACGTCATCTTTAAATTAGCGGAGTCACCTAGTGCAG,5060 fluorescence intensity (a.u.)
22,CAAGAGATAAGGAGCAATCGATCCAGCGTGGCGGCATGCACGGAGTCACCTAGTGCAG,3470 fluorescence intensity (a.u.)
